In PubChem BioAssay (NCATS) one finds Potency and viability, % of control data, which are given here for 40 compounds.

“And” between values parts separate entries of the source, which are not always exact repeats. Equal entries are not always repeated. Records with an inconclusive call do not appear. A number with no mark means an inactive call. The source made the active and inactive calls. The call rests on the fitted dose curve; in most records, active means well fitted cell-killing curve with a large enough effect; inconclusive means small, poorly fitted or top-dose-only effect, or effect the other way; inactive means no such curve, though single readings can be large or run the other way.
Potency means the concentration at half of the fitted maximal effect.

A short description of the test: Viability qHTS for spleen associated tyrosine kinase inhibitor (SYKi) drug resistant MV4-11 cells (AID 1963824). Further: nearly all actives have a fitted effect of over 35% in size. Particulars: SYKi-resistant MV4-11 viability, CellTiter-Glo, 72 h; series mostly up to 45 µM. The source says:
Department of Medicine, Hematology/Oncology
University Hospital Frankfurt, Germany.
Trials have shown promising clinical activity of the selective SYK inhibitor entospletinib in patients with high expressing HOXA9/MEIS1 acute leukemias. As the development of resistance mechanisms is a common problem in the use of targeted drugs, we performed a chemical library screen to identify drug sensitivities in SYK inhibitor resistant AML cells. […] Glucocorticoids are potent immunosuppressants which work in part by inhibiting the transcription of cytokine genes.
Described herein is a viability screen to look for activity in the SYK inhibitor drug resistant cell line against four NCATS compound libraries (MIPE 5.0, NPC, NPACT, and Kinase) totaling 11372 compounds. Active hits were reacquired for confirmation and further secondary assay testing.
SEQUENCE No. (e.g., 1, 2, 3, etc.); […] (e.g., Cells, Incubation, Reagent, etc.); VALUE; DESCRIPTION.
1; Media; 2uL; white, solid-bottom Corning assay plate.
2; Compounds; 23nL; Echo acoustic dispenser.
3; Cell; 5uL; 500 cells per well.
4: Incubation; 72hr; 37 C, 5% CO2, 95% humidity.
5; Reagent; 3uL; CellTiter-Glo reagent (Promega).
6; Incubation; 10min; room temperature.
7; Detection; Luminescence; ViewLux plate reader (PerkinElmer).
NOTES (numbers refer to Sequence numbers above
1. Quantitative high-throughput screening (qHTS) of small molecule compounds was conducted on drug resistant SYKi MV4-11 cell line.
2. Twenty-three nanoliter of small molecule compounds were added to each assay plates using the Echo acoustic dispenser (Beckman Coulter).
3. Cells were seeded into the assay plates at a final density of 500 cells in 5uL of media per well using the Multidrop Combi dispenser.
4. Plates were covered with stainless steel gasketed lids and incubated for 72 hours at standard cell culture conditions.
5. Viability was assessed by adding 3uL of CellTiter-Glo detection reagent (Promega).
6. Plates were covered with gasket lids and incubated for 10 minutes at room temperature.
7. Luminescence was measured on a ViewLux plate reader (PerkinElmer).
For `C[C@]12CCC3[C@@H](CC[C@H]4NC(=O)C=C[C@]34C)[C@@H]1CC[C@@H]2C(=O)Nc1cc(C(F)(F)F)ccc1C(F)(F)F` (stereo not given in full), the Potency is 9.34 µM (active).

On to `C[C@@H]1O[C@@H](O[C@H]2[C@H](O)[C@@H](O[C@@H]3O[C@H](CO)[C@@H](O)[C@H](O[C@@H]4O[C@H](CO)[C@@H](O)[C@H](O)[C@H]4O)[C@H]3O)[C@H](O[C@H]3CC[C@@]4(C)C(=CC[C@@H]5C4CC[C@@]4(C)C5C[C@@H]5OC6(CC[C@@](C)(CO[C@@H]7O[C@H](CO)[C@@H](O)[C@H](O)[C@H]7O)O6)[C@@H](C)[C@@H]54)C3)O[C@@H]2CO)[C@H](O)[C@H](O)[C@H]1O` (stereo not given in full), for which the viability, % of control was 94.3% [at 9.25 µM].

For `N#C/C(=C\c1ccc(O)c(O)c1)C(=O)NCc1ccccc1`, the Potency is 9.2 µM (active) and 16.6 µM (active).

For `CC(C)CC(=O)c1c(O)cc2c(c1O)C(CC(C)C)C1=C(O2)C(C)(C)C(=O)C(C)(C)C1=O` (stereo not given), the Potency was 8.93 µM (active).

`CC(N=C(NC#N)Nc1ccncc1)C(C)(C)C` (stereo not given): the Potency result is “inactive”.

Take `Cc1cccc(C)c1NC(=O)CC12CCCN1CCC2`: the Potency result was “inactive”.

With `C[C@]12CC[C@@H]3c4ccc(O)cc4CC[C@H]3[C@@H]1CC[C@@H]2OC(=O)CCC1CCCC1`, the Potency entry was “inactive”.

As to `C=CC(C)(O)CC/C=C(\C)C(=O)O[C@@H]1[C@@H](O)[C@H](OC(C)(C=C)CC/C=C(\C)C(=O)O[C@@H]2O[C@H](CO)[C@@H](O)[C@H](O)[C@H]2O)O[C@H](CO)[C@H]1OC(=O)/C(C)=C/CCC(C)(O)C=C` (stereo not given in full), the viability, % of control was 77.6% [at 9.25 µM].

In the case of `CCCCCCCCCCCCCCCCCC(=O)OCC(O)CO` (stereo not given), the Potency result is “inactive”.

`CCN(CC)CCN`: the Potency entry was “inactive”.

For `CC(=O)NCCCCCC(=O)O`, the Potency result was “inactive”.

In the case of `CN1CCC(Nc2ncc3ncnc(Nc4ccc(F)c(Cl)c4)c3n2)CC1`, the Potency was 18.8 µM (active) and 11.6 µM (active).

Regarding `CC#C[C@@H](CC(=O)O)c1ccc(OCc2cccc(-c3ccc(C(F)(F)F)cc3)c2)cc1`, the Potency is 16.6 µM (active).

In the case of `CC1=CC(=O)CC(C)(C)C1/C=C/C(C)O[C@@H]1O[C@H](CO)[C@@H](O)[C@H](O)[C@H]1O[C@@H]1OC[C@](O)(CO)[C@H]1O` (stereo not given in full), the Potency entry is “inactive”.

Turning to `Cn1ncnc1[C@@H]1c2n[nH]c(=O)c3cc(F)cc(c23)N[C@H]1c1ccc(F)cc1`, the Potency entry is “inactive”.

`C=C1C(=O)O[C@@H]2[C@H]1CCC(C)=C(CCC(=O)O)[C@@]2(C)O`: the Potency was 4.11 µM (active).

Consider `CCN1CCC[C@@H]1CNC(=O)c1ccc2c(c1)NC(=O)c1cccc(C)c1S2`, for which the Potency is 20.6 µM (active).

Turning to `C=C1C(=O)O[C@@H]2[C@H]3C(C)=CC(=O)C3=C(C)CC[C@@H]12`, the Potency is 0.651 µM (active).

For the compound `O=C(/C=C/c1ccc(O)cc1)OC1[C@H](O)CC(O)(C(=O)O)C[C@H]1O` (stereo not given in full), the Potency entry was “inactive”.

For `CC(=O)c1ccc2c(c1)N(CCCN(C)C)c1ccccc1S2`, the Potency is 11.9 µM (active).

`CC(C)C[C@H](NC(=O)[C@@H]1O[C@H]1C(=O)O)C(=O)NCCCCN=C(N)N`: the Potency entry was “inactive”.

`O=C(/C=C/c1ccc(O)c(O)c1)O[C@H]1[C@H](OC2CCCCC2O)O[C@H](CO)[C@@H](O)[C@@H]1O` (stereo not given in full): the Potency result was “inactive”.

Regarding `CNc1cc2[nH]c(=O)n(-c3ccc(NC(=O)NS(=O)(=O)c4ccc(Cl)s4)cc3)c(=O)c2cc1F`, the Potency entry was “inactive”.

For the compound `C=C1C(=O)OC2/C=C(\COC(C)=O)CC/C=C(\C=O)CC(OC(=O)C(C)CC)C12` (stereo not given), the Potency is 1.12 µM (active).

`CCc1ccc(N(CC(C)C)S(=O)(=O)c2ccc(OCC3CCOCC3)c(CO)c2)cc1`: the Potency is 18.6 µM (active).

With `CCn1c(=O)c(-c2ccc(-c3cncc(C)n3)cc2Cl)cc2cnc(NCCC3CCN(C)CC3)nc21`, the Potency is 2.09 µM (active).

For `O=C(O)c1n[nH]c2c1C[C@H]1C[C@@H]21`, the Potency entry was “inactive”.

As to `Cc1cc(CNC(=O)c2cc(C(=O)NCc3ccc(F)c(C)c3)ncn2)ccc1F`, the Potency result was “inactive”.

Turning to `COC1C(=O)CCC2(CO2)C1(O)C1(C)OC1CC=C(C)C` (stereo not given), the Potency entry was “inactive”.

Turning to `CO[C@H]1C[C@@H]2CC[C@@H](C)[C@@](O)(O2)C(=O)C(=O)N2CCCC[C@H]2C(=O)O[C@H]([C@H](C)C[C@@H]2CC[C@@H](OC(=O)C(C)(CO)CO)[C@H](OC)C2)CC(=O)[C@H](C)/C=C(\C)[C@@H](O)[C@@H](OC)C(=O)[C@H](C)C[C@H](C)/C=C/C=C/C=C/1C`, the Potency is 10.2 µM (active).

On to `CC[C@H](NC(=O)[C@H](C)NC)C(=O)N1C[C@@H](O)C[C@H]1Cc1c(-c2[nH]c3cc(F)ccc3c2C[C@@H]2C[C@H](O)CN2C(=O)[C@H](CC)NC(=O)[C@H](C)NC)[nH]c2cc(F)ccc12`, for which the Potency was 0.0074 µM (active).

As to `COCCCOc1cc(C[C@@H](C[C@H](N)[C@@H](O)C[C@H](C(=O)NCC(C)(C)C(N)=O)C(C)C)C(C)C)ccc1OC`, the Potency is 168 nM (active) and 5.9 µM (active).

As to `CCn1c(C(=O)N(C2CC2)C2CC2)cc2c3c(ncn3C)c(Nc3cc(C)n(C)n3)nc21`, the Potency was 2.31 µM (active) and 3.72 µM (active).

With `Cc1cc(N2CCN(C(=O)Oc3ccc(-c4ccccc4)cn3)CC2)c2ccccc2n1`, the Potency is 5.8 µM (active).

Turning to `Cc1c(C(=O)Nc2ccc(N3CC(C)OC(C)C3)nc2)cccc1-c1ccc(OC(F)(F)F)cc1` (stereo not given), the Potency is 10.3 µM (active).

Take `CN(C)C[C@@H]1CCn2cc(c3ccccc32)C2=C(C(=O)NC2=O)c2cn(c3ccccc23)CCO1`: the Potency was 0.417 µM (active).

As to `COc1cc(C(C)=O)ccc1O[C@@H]1O[C@H](CO[C@@H]2O[C@@H](C)[C@H](O)[C@@H](O)[C@H]2O)[C@@H](O)[C@H](O)[C@H]1O`, the Potency result is “inactive”.

With `C[C@@H]1C[C@@H](O)[C@@]23CO[C@]2(CO)C[C@@H](O)CC3[C@@]12CC(c1ccoc1)OC2=O` (stereo not given in full), the Potency entry is “inactive”.

With `CC[C@@H](C)Nc1cc(C(=O)NC2CC3CCC(C2)N3c2ccc(C(=O)C3CC3)cn2)c(C)cc1C(N)=O` (stereo not given in full), the Potency is 0.0206 µM (active).

With `CC(=O)OC(C)C[N+](C)(C)C` (stereo not given), the Potency result is “inactive”.
